Pf Dd2 growth – qHTS Primary assay for Inhibitors of Plasmodium falciparum Dd2 growth in vitro; P. falciparum Dd2 growth, SYBR Green, 72 h; Potency, µM (titrated, usually from 28.9 µM), for inactives: at the top dose activity, negative = inhibition, hits mostly inhibitors; hit rate 4.3% among 120,000; AID 1347417, 2020; active = well fitted inhibition curve with a large enough effect;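 also: plate controls were DMSO vehicle for no effect and reference drug for full effect; nearly all actives have a fitted effect of over 65% in size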
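Readout: SYBR Green fluorescence, 485 nm excitation, 535 nm emission, after ~16 h lysis at 37C. Before that, Dd2-infected red cells (2.5% hematocrit) grew 72 h with compound, 29 uM top final concentration.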
Starred values were filed as active, the others as inactive; i = inactive; [ ] = dose if it differs, or a comment. Many of the other results were omitted from the sample, so hits are more common in it than they were. Potency is read from the fitted curve at half-maximal effect.

SMILES	Pf Dd2 growth
COC1CCC12CCN(C(=O)c1cnccn1)CC2 (stereo not drawn)	10%
CC(C)(C)OC(=O)N1CC(NCc2ccc(-c3ccc(OC(F)(F)F)cc3)cc2)C1	10µM*
O[C@@H]1CCN(c2nccc(C3(c4ccccc4Cl)CCNCC3)n2)C1	-17%
COCCNC(=O)[C@H]1C[C@H](Oc2cccnc2)CN1C(=O)Nc1ccccc1	-5%
COc1cc(CNCCSc2nnnn2C)cc(Cl)c1OCc1ccccc1	i
Cc1ccc(C(C)C)c(OCC(=O)Nc2nc3c(s2)CCCC3)c1	0%
CCn1c(C)c(C)c2cc(C(=O)NCc3ccc(F)cc3)ccc21	i
COc1cc(NC(=O)N2CC(c3noc(-c4ccccc4)n3)C2)cc(OC)c1OC	i
CC(C)NC(=O)N(C1CC1)C1CCOC2(CCN(C(=O)NCc3ccccc3)CC2)C1 (stereo not drawn)	9%
COc1ccccc1C(=O)NC1CC(=O)N(Cc2cccc(F)c2)C1 (stereo not drawn)	-3%
Cc1ccc(-n2cc3c(c2-c2ccccc2Br)c(=O)n(C)c(=O)n3C)cc1N	13µM*
Cc1cccc(C(=O)N2CCC(c3noc(-c4ccncc4)n3)C2)c1 (stereo not drawn)	83%[5.79 µM]
O=C(c1ccc2c(c1)OCO2)N1CCC(N2CCOCC2=O)CC1	4%
CN1CCC2(CC1)CN(C(=O)c1cnccn1)Cc1ccccc1O2	i
COCCN1C(=O)[C@@H]2C[C@@H](CN2C(=O)CC(C)(C)C)Oc2ccccc21	24%[44.1 µM]
Cc1c(Cl)cccc1NC(=O)CN(CCc1ccccc1)S(=O)(=O)c1ccccc1	1%
CC(C)C(=O)NCC1Cn2cccc2C(=O)N1Cc1ccccc1 (stereo not drawn)	i
CC(C)NC(=O)N1CCN(C(=O)C2CCCCC2)[C@@H](C(=O)N[C@@H](CC2CCCCC2)C(N)=O)C1	-21%
Cc1cc(-c2ccc(C)c(S(=O)(=O)NCC3CCN(Cc4ccccc4F)CC3)c2)on1	i
O=C(c1cccnc1)N1CCCC(c2nc(C3CCOCC3)no2)C1 (stereo not drawn)	-25%
O=C(NCCN1CCCCC1)c1cc2c(s1)CCN(C(=O)c1ccc(Cl)cc1)C2	-5%
CCc1ccc(CSc2nc(-c3ccc(OC)cc3)nc3c2Cc2c(CO)cnc(C)c2O3)cc1	-6%
O=C1NCCOCCN(S(=O)(=O)c2cccc3nsnc23)[C@H]2CCC[C@@H]12	26%
CN1C(=O)C(c2ccccc2)CC12CCN(C(=O)CN1CCCC1)CC2 (stereo not drawn)	6%
N#Cc1ccc(C(=O)NC2CCN(c3cc(-c4ccccc4)[nH]n3)CC2)cc1	i
SMILES	Pf Dd2 growth
CN(C)C(=O)c1cc(-c2ccc(S(C)(=O)=O)cc2)c2cnn(C)c2n1	8%
O=C(O)c1ccc(-c2nc3ncccc3[nH]2)cc1	-7%[44.1 µM]
COc1ccc(C(=O)N2CCC(CC(=O)NCc3ccccc3)C2)cc1 (stereo not drawn)	55%
O=C1CCC2(CCCO2)CCN1Cc1ccc(F)c(F)c1 (stereo not drawn)	i
COc1cccc(CN2CCc3c(cc(C(=O)Nc4ccccc4)n3C)C2)c1	1.1µM*
COc1ccc(CNC(=O)COCc2cc(-c3ccc4c(c3)OCO4)on2)cc1	150%
CCCn1cc(S(=O)(=O)c2ccc(OC)cc2)c(=O)c2cc(F)c(N3CCCCCC3)cc21	11µM*
COCCN1CC2(CCCN(C(=O)c3ccccc3-n3cncn3)C2)CCC1=O (stereo not drawn)	-11%
O=C(c1ccncc1)N1CCC2(CC1)CC(c1ccccc1)C(=O)N(C1CC1)C2 (stereo not drawn)	-17%
COCCOCc1nc(C2CCCN2)no1 (stereo not drawn)	-14%
CCc1ccccc1NC(=O)CSc1nc(-c2ccccc2OC)nc2c1Cc1c(CO)cnc(C)c1O2	-12%
O=C(c1ccc(=O)[nH]c1)N1C[C@@H](COCC2CC2)[C@H](c2ccncc2)C1	14%
O=C(NCCC1CCN(C(=O)Nc2cc(F)ccc2F)CC1)c1ccccc1	-13%
CCS(=O)(=O)N1CCC[C@H]1C(=O)N1CCCCCCNC(=O)CC1	5%
CS(=O)(=O)N1CCN(C(=O)CCC2CCN(c3cc(NC4CC4)ncn3)CC2)CC1	i
CCCC(=O)N1CCC(O)(c2ccccc2)[C@H](N2CCCC2)C1 (stereo partly drawn)	i[5.79 µM]
CCc1nc(N2CCc3ccccc3C2)ncc1C(=O)O	14%
CC(=O)NC1(C)CCCN(Cc2ccc(Oc3ccccc3)cc2)C1 (stereo not drawn)	i
CC(=O)c1cccc(-n2c(=O)c3c4c(sc3n(Cc3cccc(C)c3)c2=O)CN(C(C)=O)CC4)c1	-24%
CN1CCN(CCCNC(=O)Cn2c(-c3cccs3)cc3cc(Cl)ccc32)CC1	13µM*
CC1CCN(C(=O)c2c(NC(=O)c3ccccc3Cl)sc3c2CCC(C(C)(C)C)C3)CC1 (stereo not drawn)	11µM*
COc1ccc(C(=O)N2CCCC3(C2)NC(=O)c2ccccc2O3)cc1 (stereo not drawn)	-13%
Cc1cccc(NC(=O)Nc2ccc(C)n(CC(=O)NCCC(C)C)c2=O)c1	-9%
Cc1noc(-c2cccc(OC3CN(C(=O)c4cccc5[nH]ccc45)C3)c2)n1	i[5.79 µM]
O=C(O)CC1COCCN1Cc1ccsc1 (stereo not drawn)	5%
SMILES	Pf Dd2 growth
CNC(=O)N1CCC(C2CCN(C(=O)c3cscn3)C2)CC1 (stereo not drawn)	1%
CCN1C(=O)C2(CCN(C(=O)CC(C)C)CC2)c2ccccc21	11%
Cc1cccc(CN(C)C(=O)c2cc(-c3cnc(C)nc3)nc3cc(F)ccc23)n1	-10%
COc1ccc(C(=O)N[C@@H]2CCC[C@@H]2C(=O)N(C)Cc2ccccc2)cc1	-25%
COc1ccccc1C(=O)NC[C@@H]1C=C(C)[C@H](CC(=O)NCc2ccccn2)C[C@H]1C(C)C	i
Cc1ccc(N2C(=O)N(Cc3cccc(Cl)c3)c3ccccc3S2(=O)=O)cc1	-7%
CCc1ccc(CN2CCC(C(=O)Nc3ccc(Oc4cccnc4)cc3)CC2)o1	11µM*
COc1cccc(-n2c(SCC(=O)Nc3cccc(C)c3)nc3c([nH]c4ccccc43)c2=O)c1	10µM*
CC(C)CNc1ccc2c(n1)C(C)(C(=O)N1CCC1)CN(Cc1ccccc1)C2 (stereo not drawn)	i
CCCNC(=O)Cc1csc2nc(C)c(-c3cc(C)n(-c4ccc(C)cc4)n3)c(=O)n12	i
COc1ccc(-c2nc(-c3ccccc3)nc3c2CN(C(=O)c2ccc(C(F)(F)F)cc2)CC3)cc1	8.9µM*
CCCCC(=O)N1CCc2cc(OC)c(OC)cc2C1COc1ccc(C(=O)OCC)cc1 (stereo not drawn)	11µM*
COc1cccc(NC(=O)c2sc3nc(C)c(C(=O)Nc4ccc(C)cc4C)c(-c4ccccc4Cl)c3c2N)c1	1µM*
O=C1c2ccccc2-c2onc3c(N4CCN(C5CCCCC5)CC4)cc(NCCO)c1c23	5µM*
CC(=O)c1ccc(NC(=O)N[C@H]2C[C@@](O)(C(=O)N[C@H](CC(C)C)C(N)=O)C[C@@H](O)[C@@H]2O)cc1	4%
O=C(CSCC1CC1)N1CCCC(c2nccn2Cc2cccnc2)C1 (stereo not drawn)	-7%
O=C(NCC1CCCCC1)C1CCN(C(=O)c2ncn3c2COC(c2ccc(Cl)cc2)C3)CC1 (stereo not drawn)	i
CC(C)N1C(=O)CO[C@H](c2ccc(NC(=O)c3cnccn3)cc2)[C@H]1CO	-18%[44.1 µM]

Screening data as filed in PubChem.
